# Source: PubChem (several laboratories)
# LGR2 antag: inhibitors of bursicon-induced LGR2 CRE-luciferase signal, primary screen, cell-based, HEK293, CRE-luciferase reporter, bursicon stimulation | inhibition, % at 9.99 µM | bursicon-stimulated, 4 h | 380,000 tested, 0.35% active | Drosophila bursicon receptor LGR2 (rickets) | AID 720647, 2013;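 active means drop in luminescence signal, shown as inhibition above about 50% in the replicate tests, limit read from the data, passing the limit was not always enough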;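 further: agonist challenge used bursicon conditioned medium at about half maximal strength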
# SENP6 block: SENP6 protease inhibitors, primary screen, biochemical, luminescence, uHTS. Sentrin-specific protease 6 (Homo sapiens), Q9GZR1. Recombinant SENP6 catalytic domain, aminoluciferin luminescence. inhibition, % at 10 µM. 330,000 tested, 1.8% active. AID 2599, 2010;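 active means inhibition above about 50% at the single tested dose, limit read from the data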;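 further: plate controls were DMSO wells with enzyme for no effect and DMSO wells lacking enzyme for full effect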
# HSP90 refold inh: HSP90 inhibitors, primary screen, cell lysate, luminescence. Heat shock protein HSP 90 (rabbit reticulocyte lysate; luciferase refolding). Rabbit reticulocyte lysate, luciferase refolding luminescence, 3 h. inhibition, % at 5.6 µM. 290,000 tested, 0.91% active;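 active means inhibition above the screen-wide mean plus 3 SD, computed separately per campaign, cut at about 16% in these data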;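 further: 0% = DMSO wells and 100% = 60 µM geldanamycin wells; inhibitors lower the luminescence because luciferase stays unfolded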
# SENP8 block-1: SENP8 protease inhibitors, primary screen, biochemical, luminescence; 330,000 tested, 1.2% active; purified SENP8, Z-RLRGG-aminoluciferin cleavage; AID 2540, 2010; inhibition, % at 10 µM; Sentrin-specific protease 8 (Homo sapiens), Q96LD8; in the data active means inhibition above about 50%
# Target sequence (Q96LD8 whole entry, looked up): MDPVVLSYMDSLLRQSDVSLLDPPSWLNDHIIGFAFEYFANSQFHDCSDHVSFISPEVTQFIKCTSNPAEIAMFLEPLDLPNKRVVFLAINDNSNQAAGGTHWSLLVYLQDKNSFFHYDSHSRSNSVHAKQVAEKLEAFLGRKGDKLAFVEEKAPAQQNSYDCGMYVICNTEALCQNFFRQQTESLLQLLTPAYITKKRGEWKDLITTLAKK
# SENP7 block: SENP7 protease inhibitors, primary screen, biochemical, luminescence, uHTS. recombinant SENP7, Z-RLRGG-aminoluciferin luminescence, 40 min. 330,000 tested, 1.5% active. AID 434973, 2010. inhibition, % at 5 µM;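 active means inhibition above about 50% at the single test dose, limit read from the data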;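 further: plate controls were DMSO with enzyme for no effect and no enzyme buffer wells for full effect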
# SENP8 block-2: human SENP8 protease inhibitors, primary screen, biochemical, fluorescence, Nedd8 protein substrate, uHTS. Sentrin-specific protease 8 (Homo sapiens), Q96LD8. recombinant SENP8. inhibition, % at 20 µM. 360,000 tested, 0.64% active. AID 602440, 2012; in the data active means inhibition mostly above about 40%, no sharp cut-off; inactive means mostly below about 27%
# SENP8 confirm: SENP8 protease inhibitors, retest, confirmation, biochemical, luminescence, single concentration; shares compounds with SENP7 block; 6,200 tested, 40% active; inhibition, % at 12.5 µM; Recombinant SENP8, Z-RLRGG-aminoluciferin luminescence, 60 min;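 active means mean inhibition across replicates above about 50%, limit read from the data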
# SENP6 confirm: SENP6 protease inhibitors, confirmation, biochemical, luminescence, single concentration | inhibition, % at 12.5 µM | recombinant SENP6, Z-RLRGG-aminoluciferin luminescence | 6,200 tested, 58% active | AID 488915, 2010 | shares compounds with SENP7 block
# SENP7 confirm: SENP7 protease inhibitors, retest, confirmation, biochemical, luminescence, single concentration | shares compounds with SENP7 block | recombinant SENP7, Z-RLRGG-aminoluciferin luminescence, 40 min | inhibition, % at 12.5 µM | 6,200 tested, 69% active | AID 488917, 2010
# Casp3 SENP sel: caspase-3 protease inhibitors, confirmation, selectivity assay for SENP inhibitor project, biochemical, single concentration; 6,200 tested, 60% active; shares compounds with SENP7 block; inhibition, % at 12.5 µM; purified caspase-3, Z-DEVD-aminoluciferin luminescence, 60 min;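 active means mean inhibition above about 50%, limit read from the data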;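 further: plate controls were enzyme with DMSO for no effect and wells without caspase-3 for full effect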
# Target sequence (P42574 28-227 limits assumed): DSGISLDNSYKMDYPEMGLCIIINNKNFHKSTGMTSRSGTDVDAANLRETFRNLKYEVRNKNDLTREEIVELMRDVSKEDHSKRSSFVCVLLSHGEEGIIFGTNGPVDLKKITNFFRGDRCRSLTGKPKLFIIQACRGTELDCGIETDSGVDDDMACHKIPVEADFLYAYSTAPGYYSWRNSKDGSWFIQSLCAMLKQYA
# SENP luc ctr: interferes with luciferase luminescence in SENP counter-screen. 6,200 tested, 39% active. Pre-incubated SENP8/Z-RLRGG-aminoluciferin, luciferase luminescence interference. shares compounds with SENP7 block. inhibition, % at 12.5 µM. AID 488919;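 active means mean inhibition above about 50% when retested at one dose, limit read from the data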;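 further: plate controls were DMSO wells with completed reaction for no effect and substrate without enzyme for full effect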
# Active calls of the source: *; . = no result shown. Compounds with a hit are over-represented: about 2.3% of the library has one in this group of screens.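 How the source made its calls, unless noted: active means mean inhibition above about 50% in the one-dose retest (limit read from the data); inactive means the rest.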
SMILES,LGR2 antag,SENP6 block,HSP90 refold inh,SENP8 block-1,SENP7 block,SENP8 block-2,SENP8 confirm,SENP6 confirm,SENP7 confirm,Casp3 SENP sel,SENP luc ctr
Cc1cccc(C(=O)Nc2nnc(SCC(=O)Nc3ccc4c(c3)oc3ccccc34)s2)c1,.,-43.4,-4.0,-15.5,-3.4,-19.4,.,.,.,.,.
Fc1ccc(C2Nc3cccc4cccc(c34)N2)cc1,-4.6,14.5,0.9,1.2,-3.5,34.3,.,.,.,.,.
CO[C@@H]1CN(C)C(=O)c2ccc(NC(=O)C3CCOCC3)cc2OC[C@H](C)N(Cc2nccs2)C[C@@H]1C,10.3,.,.,.,.,.,.,.,.,.,.
C[C@@H]1CN([C@@H](C)CO)C(=O)c2cccc(NC(=O)Nc3ccccc3)c2O[C@H]1CN(C)Cc1ccc2c(c1)OCO2,23.3,.,.,.,.,.,.,.,.,.,.
COc1ccc(OCCSc2nc(N)cc(=O)[nH]2)cc1,-4.0,-30.0,2.1,-2.6,4.9,19.6,.,.,.,.,.
Fc1cccc2sc(Nc3nc4cc5c(cc4s3)OCO5)nc12,-65.9,7.0,-2.8,-8.0,52.7*,-449.0,-5.9,-9.6,2.0,4.8,-5.2
COc1cc(/C=C2\OC(=O)c3c(OC)cccc32)ccc1O,.,64.4*,3.9,23.7,46.8,-402.4,25.6,29.2,82.3*,57.8*,68.4*
Cc1cccnc1NC(=S)NC(=O)c1oc2ccccc2c1C,-49.4,78.9*,-4.5,17.9,7.8,-155.4,-6.4,-2.6,-5.9,4.1,4.7
CCC(=O)N1[C@H](C(=O)NC2CCC2)[C@@H](CO)[C@@H]2Cn3c(ccc(C4=CCCCC4)c3=O)[C@@H]21,25.1,.,.,.,.,.,.,.,.,.,.
Cc1cccc(NC(=O)NC(=O)c2ccccc2)n1,21.4,-7.9,-1.7,22.0,53.7*,10.5,9.5,12.1,24.2,14.7,1.9
O=C(Nc1ccc(F)cc1)N1C[C@H]2[C@@H](c3ccccc31)[C@@H](CO)N2C(=O)Cc1ccccc1,8.2,.,.,.,.,.,.,.,.,.,.
COc1cccc(NC(=O)N2C[C@@H](O)COC[C@@H]3O[C@@H](CC(=O)NCc4ccccc4F)CC[C@H]32)c1,-12.2,.,.,.,.,.,.,.,.,.,.
CC(=O)N(C)C[C@H]1OCc2ccccc2-c2ccccc2C(=O)N([C@H](C)CO)C[C@H]1C,15.3,.,.,.,.,.,.,.,.,.,.
O=C1C(C=NCc2ccco2)=C(O)c2ccccc21,.,-53.8,-0.9,-3.8,7.2,16.8,.,.,.,.,.
CN(C(=O)c1ccccc1)c1nc2ccccc2s1,.,70.7*,2.6,44.1,46.9,15.9,28.3,51.1*,70.7*,45.3,43.1
O=C(Nc1ccccc1)Nc1ccc2c(c1)CCC2,-88.1,84.3*,-1.5,62.5*,80.3*,3.5,47.8,56.7*,91.0*,60.4*,81.0*
COC(=O)c1ccc(NC(=O)C2CCCN2S(=O)(=O)c2ccc(C)cc2)cc1 (stereo not drawn),-2.5,18.7,-4.1,-9.5,0.9,-4.0,.,.,.,.,.
CC1=NN(c2ccc([N+](=O)[O-])cc2)C(=O)/C1=C\N(C)C,-18.2,96.9*,3.6,93.1*,95.3*,42.6*,95.6*,95.0*,101.8*,98.3*,95.5*
COc1oc(-c2ccccc2)nc1C(F)(F)F,3.4,6.6,-1.2,1.7,70.5*,-2.3,-18.5,-6.1,-8.9,5.2,-3.7
c1ccc(Nc2nc(-c3ccccc3)ns2)cc1,-76.6,76.9*,3.6,60.5*,83.4*,10.1,-5.4,52.6*,91.7*,46.6,8.2
COc1cccc2sc(Nc3nc(-c4ccccn4)cs3)nc12,.,64.7*,-0.9,41.9,45.0,-83.6,-6.8,55.5*,85.1*,27.6,11.6
O=c1oc2c(CN3CCCCC3)c(O)ccc2cc1-c1nc2ccccc2[nH]1,-3.6,.,.,.,.,-250.5,.,.,.,.,.
Cc1ccc2nc(-c3ccc(NC(=O)c4ccco4)cc3)[nH]c2c1,-6.9,50.7*,4.5,-2.4,34.7,-147.7,11.3,10.4,64.0*,28.5,42.0
O=C(Nc1ccc(Cl)cc1)C1=Cc2ccccc2OC1,.,66.1*,-2.2,45.5,45.2,-19.0,52.6*,62.0*,86.7*,35.4,34.3
Brc1ccc(C2Nc3cccc4cccc(c34)N2)cc1,2.3,.,.,.,.,-16.4,.,.,.,.,.
SMILES,LGR2 antag,SENP6 block,HSP90 refold inh,SENP8 block-1,SENP7 block,SENP8 block-2,SENP8 confirm,SENP6 confirm,SENP7 confirm,Casp3 SENP sel,SENP luc ctr
O=C(Nc1ccc(OC(F)F)c(Cl)c1)c1cccc(OC(F)F)c1,.,61.5*,3.7,15.3,26.8,18.2,52.1*,47.9,75.5*,11.6,65.3*
O=C1C(C=NCc2ccncc2)=C(O)c2ccccc21,.,1.7,4.9,-5.8,-9.1,8.1,.,.,.,.,.
NC(N)=NC(N)=Nc1cccc2ccccc12,10.8,60.6*,4.9,13.0,66.5*,11.8,8.0,5.7,1.5,-3.5,-4.8
COc1ccc(S(=O)(=O)N(C)C[C@H]2Oc3ccc(NC(=O)Nc4cccc5ccccc45)cc3C(=O)N([C@@H](C)CO)C[C@H]2C)cc1,-2.2,.,.,.,.,.,.,.,.,.,.
Oc1ccc(-c2cnc(-c3ccc(O)cc3)nc2)cc1,16.7,13.1,11.8,24.2,-0.6,-75.1,.,.,.,.,.
O=C(NCCOc1ccccc1)c1ccc2n[nH]nc2c1,-42.4,57.8*,.,50.3*,31.7,-1.5,68.3*,67.7*,86.7*,87.3*,71.6*
COc1ccc(/C(N)=N/OC(=O)c2ccc3ccccc3c2)cc1OC,-14.3,.,.,.,.,12.9,.,.,.,.,.
O=C(NC1=C(NC2CCS(=O)(=O)C2)C(=O)c2ccccc2C1=O)c1ccccc1 (stereo not drawn),78.0*,85.8*,3.2,60.2*,45.8,86.9*,0.6,86.3*,54.6*,92.7*,6.8
C[C@@H]1CN([C@H](C)CO)S(=O)(=O)c2ccc(C3=CCCC3)cc2O[C@H]1CN(C)C(=O)C1CCOCC1,-2.8,.,.,.,.,.,.,.,.,.,.
